How the values were obtained:
[1] = target: T1, Inhibitor of nuclear factor kappa-B kinase subunit epsilon (Homo sapiens) (UniProt Q14164); settings: at 1 µM;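 note: reported values are averaged percent inhibition figures against human IKKε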
T1 sequence (whole entry): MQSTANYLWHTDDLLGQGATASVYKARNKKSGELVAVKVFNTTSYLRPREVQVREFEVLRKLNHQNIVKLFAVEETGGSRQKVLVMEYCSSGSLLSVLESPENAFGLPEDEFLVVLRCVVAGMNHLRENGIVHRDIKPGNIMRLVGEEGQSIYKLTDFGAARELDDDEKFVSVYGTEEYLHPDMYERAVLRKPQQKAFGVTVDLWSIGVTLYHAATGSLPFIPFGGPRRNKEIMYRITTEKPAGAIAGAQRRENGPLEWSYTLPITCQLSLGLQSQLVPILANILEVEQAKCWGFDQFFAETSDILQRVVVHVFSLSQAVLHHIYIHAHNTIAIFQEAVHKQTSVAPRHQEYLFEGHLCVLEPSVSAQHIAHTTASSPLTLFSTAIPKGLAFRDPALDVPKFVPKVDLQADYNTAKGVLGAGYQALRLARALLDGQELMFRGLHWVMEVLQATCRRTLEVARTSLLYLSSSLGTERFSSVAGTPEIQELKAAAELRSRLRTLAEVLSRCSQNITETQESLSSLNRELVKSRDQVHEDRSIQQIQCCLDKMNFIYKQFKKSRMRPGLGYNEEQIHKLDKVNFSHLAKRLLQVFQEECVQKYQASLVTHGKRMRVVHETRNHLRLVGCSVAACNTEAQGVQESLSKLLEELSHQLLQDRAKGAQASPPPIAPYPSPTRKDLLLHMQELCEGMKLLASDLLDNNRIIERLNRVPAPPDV

[2] = target: T2, Serine/threonine-protein kinase Nek1 (Homo sapiens) (UniProt Q96PY6); settings: at 0.1 µM
T2 sequence (whole entry): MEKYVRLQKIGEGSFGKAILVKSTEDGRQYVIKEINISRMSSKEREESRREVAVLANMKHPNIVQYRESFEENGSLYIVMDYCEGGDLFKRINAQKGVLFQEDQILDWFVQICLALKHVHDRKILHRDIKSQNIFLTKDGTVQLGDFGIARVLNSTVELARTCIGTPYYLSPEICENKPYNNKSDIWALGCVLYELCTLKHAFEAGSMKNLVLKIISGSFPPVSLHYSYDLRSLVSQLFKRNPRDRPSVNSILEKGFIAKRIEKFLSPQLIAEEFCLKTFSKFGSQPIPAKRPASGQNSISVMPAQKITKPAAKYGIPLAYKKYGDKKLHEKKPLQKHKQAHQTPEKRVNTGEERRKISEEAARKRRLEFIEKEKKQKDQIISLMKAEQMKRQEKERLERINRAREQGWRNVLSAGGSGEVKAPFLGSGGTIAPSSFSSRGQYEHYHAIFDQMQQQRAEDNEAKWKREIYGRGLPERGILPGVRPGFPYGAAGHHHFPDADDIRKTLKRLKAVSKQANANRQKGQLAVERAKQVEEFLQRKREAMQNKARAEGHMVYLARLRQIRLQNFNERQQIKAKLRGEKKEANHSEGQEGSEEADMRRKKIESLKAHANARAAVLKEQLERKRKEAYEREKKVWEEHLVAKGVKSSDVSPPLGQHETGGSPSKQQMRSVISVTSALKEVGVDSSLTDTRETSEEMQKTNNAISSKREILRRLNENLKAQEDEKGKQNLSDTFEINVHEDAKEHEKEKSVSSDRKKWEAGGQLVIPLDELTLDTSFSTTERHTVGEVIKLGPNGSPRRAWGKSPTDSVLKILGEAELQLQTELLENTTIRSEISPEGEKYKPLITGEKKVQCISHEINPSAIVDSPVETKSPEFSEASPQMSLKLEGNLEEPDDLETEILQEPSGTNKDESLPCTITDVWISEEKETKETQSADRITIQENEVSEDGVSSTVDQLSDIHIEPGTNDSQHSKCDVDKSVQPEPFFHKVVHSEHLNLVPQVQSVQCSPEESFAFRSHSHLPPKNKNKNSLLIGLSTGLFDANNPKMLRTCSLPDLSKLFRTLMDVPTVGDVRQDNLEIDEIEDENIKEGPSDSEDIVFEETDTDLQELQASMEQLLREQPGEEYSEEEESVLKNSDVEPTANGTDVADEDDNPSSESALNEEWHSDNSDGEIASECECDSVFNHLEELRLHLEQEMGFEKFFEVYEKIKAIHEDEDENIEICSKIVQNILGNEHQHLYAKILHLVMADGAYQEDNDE

[3] = target: T2, Serine/threonine-protein kinase Nek1 (Homo sapiens); settings: at 1 µM
[4] = target: T3, Serine/threonine-protein kinase Nek2 (Homo sapiens) (UniProt P51955); settings: at 0.1 µM
T3 sequence (whole entry): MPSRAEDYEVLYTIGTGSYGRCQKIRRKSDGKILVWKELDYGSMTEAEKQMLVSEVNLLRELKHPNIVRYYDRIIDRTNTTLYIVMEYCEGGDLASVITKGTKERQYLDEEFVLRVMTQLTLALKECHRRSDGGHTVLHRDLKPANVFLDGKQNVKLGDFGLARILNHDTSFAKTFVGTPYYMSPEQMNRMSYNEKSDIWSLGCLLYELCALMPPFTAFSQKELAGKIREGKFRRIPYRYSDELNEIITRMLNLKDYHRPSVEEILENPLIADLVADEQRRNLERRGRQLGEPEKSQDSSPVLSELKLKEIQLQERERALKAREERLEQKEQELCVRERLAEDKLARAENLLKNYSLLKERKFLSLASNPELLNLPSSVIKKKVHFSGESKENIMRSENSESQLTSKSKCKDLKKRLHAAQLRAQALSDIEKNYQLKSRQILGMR

[5] = target: T3, Serine/threonine-protein kinase Nek2 (Homo sapiens); settings: at 1 µM
[6] = target: Serine/threonine-protein kinase Nek6 (Homo sapiens) (UniProt Q9HC98); settings: at 0.1 µM
Sequence of Serine/threonine-protein kinase Nek6 (Homo sapiens) (Q9HC98 whole entry): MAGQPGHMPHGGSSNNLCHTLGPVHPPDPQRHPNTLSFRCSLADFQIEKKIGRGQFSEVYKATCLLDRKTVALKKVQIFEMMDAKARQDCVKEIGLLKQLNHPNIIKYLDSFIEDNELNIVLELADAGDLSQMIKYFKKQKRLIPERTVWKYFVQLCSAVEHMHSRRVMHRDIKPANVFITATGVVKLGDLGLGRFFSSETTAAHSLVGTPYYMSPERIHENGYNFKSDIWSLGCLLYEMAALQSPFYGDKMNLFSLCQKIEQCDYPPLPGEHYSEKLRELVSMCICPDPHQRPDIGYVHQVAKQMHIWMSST

[7] = target: Serine/threonine-protein kinase Nek6 (Homo sapiens) (UniProt Q9HC98); settings: at 1 µM
[8] = target: Serine/threonine-protein kinase Nek7 (Homo sapiens) (UniProt Q8TDX7); settings: at 0.1 µM
Sequence of Serine/threonine-protein kinase Nek7 (Homo sapiens) (Q8TDX7 whole entry, looked up): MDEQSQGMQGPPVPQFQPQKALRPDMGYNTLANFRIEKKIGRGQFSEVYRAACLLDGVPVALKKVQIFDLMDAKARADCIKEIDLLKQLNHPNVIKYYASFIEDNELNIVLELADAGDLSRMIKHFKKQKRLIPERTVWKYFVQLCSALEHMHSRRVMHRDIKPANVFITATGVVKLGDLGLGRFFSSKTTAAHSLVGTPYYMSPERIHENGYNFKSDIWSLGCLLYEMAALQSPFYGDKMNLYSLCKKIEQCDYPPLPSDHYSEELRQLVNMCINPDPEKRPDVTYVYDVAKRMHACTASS

[9] = target: Serine/threonine-protein kinase Nek7 (Homo sapiens) (UniProt Q8TDX7); settings: at 1 µM
[10] = target: T4, Serine/threonine-protein kinase Nek9 (Homo sapiens) (UniProt Q8TD19); settings: at 0.1 µM;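 note: reported value is the mean percent inhibition of NEK9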
T4 sequence (whole entry): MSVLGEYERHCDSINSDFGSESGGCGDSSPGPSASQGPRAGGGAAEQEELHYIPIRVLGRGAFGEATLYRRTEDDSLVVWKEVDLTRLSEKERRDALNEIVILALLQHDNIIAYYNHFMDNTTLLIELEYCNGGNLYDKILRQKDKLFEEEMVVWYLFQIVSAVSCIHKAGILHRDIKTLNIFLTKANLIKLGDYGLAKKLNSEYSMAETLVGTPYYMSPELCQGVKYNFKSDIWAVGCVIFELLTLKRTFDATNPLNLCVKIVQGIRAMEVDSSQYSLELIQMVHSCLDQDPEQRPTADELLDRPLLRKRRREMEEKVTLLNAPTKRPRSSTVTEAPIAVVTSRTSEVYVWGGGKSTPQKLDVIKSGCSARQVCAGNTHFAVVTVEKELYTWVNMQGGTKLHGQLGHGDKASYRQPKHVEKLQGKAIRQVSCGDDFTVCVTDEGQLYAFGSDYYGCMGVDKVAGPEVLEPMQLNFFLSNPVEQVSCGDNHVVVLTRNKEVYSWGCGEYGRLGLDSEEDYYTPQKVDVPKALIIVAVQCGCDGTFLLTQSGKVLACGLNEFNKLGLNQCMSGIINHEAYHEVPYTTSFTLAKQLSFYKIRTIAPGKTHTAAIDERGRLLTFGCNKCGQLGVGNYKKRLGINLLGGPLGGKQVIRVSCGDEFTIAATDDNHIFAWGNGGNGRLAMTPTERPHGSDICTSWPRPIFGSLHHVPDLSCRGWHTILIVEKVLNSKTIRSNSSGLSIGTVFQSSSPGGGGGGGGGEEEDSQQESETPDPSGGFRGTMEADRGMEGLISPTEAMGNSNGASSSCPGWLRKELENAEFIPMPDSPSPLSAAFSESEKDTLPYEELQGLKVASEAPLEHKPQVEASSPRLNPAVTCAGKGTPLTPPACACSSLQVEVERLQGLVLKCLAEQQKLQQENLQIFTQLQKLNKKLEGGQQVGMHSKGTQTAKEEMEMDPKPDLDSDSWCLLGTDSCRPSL

Structure (SMILES)	inhibition [1] [%]	inhibition [2] [%]	inhibition [3] [%]	inhibition [4] [%]	inhibition [5] [%]	inhibition [6] [%]	inhibition [7] [%]	inhibition [8] [%]	inhibition [9] [%]	inhibition [10] [%]
O=C1NC(=O)C(c2ccc(Cl)cc2)=C1Nc1ccc(Cl)c(C(=O)O)c1	-2.57	-0.84	-2.3	-1.89	-2.45	0.26	2.37	-1.15	-3.67	-5.68
COc1ccc(-c2nn3ncccc3c2-c2ccnc(Nc3ccc(Cl)c(C(F)(F)F)c3)n2)cc1	5.7	1.43	2.51	2.35	1.82	3.06	2.55	3.34	3.28	6.79
Fc1cccc(COc2ccc(Nc3ncnc4cc(-c5ccc[nH]5)sc34)cc2Cl)c1	3.19	1.42	4.17	3.51	5.24	1.65	3.84	5.51	2.22	1.71
c1cnn2ncc(-c3ccnc(Nc4ccc5c(c4)OCCO5)n3)c2c1	20.5	4.85	20.4	4.88	15.4	3.89	4.5	3.53	6.49	16.2
COC(=O)Nc1nc2cc(Oc3cccc(NC(=O)Nc4cc(C(F)(F)F)ccc4F)c3)ccc2[nH]1	0.25	-0.22	2.32	0.79	0.72	1.5	0.11	2.69	1.59	-4.74
Fc1cccc(COc2ccc(Nc3ncnc4sc(-c5cccs5)cc34)cc2Cl)c1	3.74	2.04	2.57	2.88	1.85	-0.49	1.79	-0.09	5.03	1.95
CC(C)=Cc1cccc2c1/C(=N/Nc1ccc(S(N)(=O)=O)cc1)C(=O)N2	21.9	0.48	2.3	-1.83	-0.31	1.86	0.97	-1.18	-0.48	4.67
NC(=O)c1ccc(-c2nc(-c3ccccn3)c(-c3ccc4c(c3)OCO4)[nH]2)cc1	4.06	1.34	3.26	2.44	2.69	2.04	4.68	2.26	1.68	6.53
CS(=O)(=O)CCNCc1ccc(-c2ccc3ncnc(Nc4ccc(OCc5cccc(F)c5)c(C(F)(F)F)c4)c3c2)o1	2.73	2.28	4.09	4.44	3.68	2.48	3.62	4.72	4.32	7.55
COc1ccc(COc2ccc(Cc3cnc(N)nc3N)cc2OC)cc1	-2.21	1.41	1.56	-0.14	-1.4	-0.54	-3.71	2.81	1.75	0.22
NCc1ccc(-c2nc(-c3ccc(Cl)c(O)c3)c(-c3ccncc3)[nH]2)cc1	-0.03	0.3	1.09	-2.48	0.73	-0.93	-1.57	1.75	1.7	7.64
CC1=C(C(=O)Nc2ccc3[nH]ncc3c2)C(c2ccc3ccccc3c2)CC(=O)N1 (stereo not given)	3.81	1.66	2.46	2.88	2.9	-0.05	2.48	0.42	1.79	3.14
CCn1c(-c2nonc2N)nc2cncc(C(=O)N3CCNCC3)c21	7.71	4.64	3.76	3.46	5.88	1.92	3.67	2.41	10.8	6
Nc1nc(-c2ccc3c(c2)C(=Cc2cc(Br)c(O)c(Br)c2)C(=O)N3)cs1	-0.65	-0.4	2.14	-0.41	2.78	-0.92	3.09	2.05	-1.46	2.02
CS(=O)(=O)CCN(CC#N)Cc1ccc(-c2ccc3ncnc(Nc4ccc(OCc5cccc(F)c5)c(Cl)c4)c3c2)o1	1.93	0.91	1.78	3.59	2.16	2.16	-0.23	2.49	7.27	2.5
Nc1ncnc2occ(-c3ccc(NC(=O)Nc4cccc(C(F)(F)F)c4)cc3)c12	9.66	7.14	41.9	6.56	7.21	2.78	1.33	2.42	-0.46	5.7
CC1=C(C(=O)Nc2ccc3[nH]ncc3c2)C(c2ccc(F)cc2)NC(=O)N1 (stereo not given)	4.43	2.09	4.56	3.07	2.73	0.8	0.71	3.54	2.72	2.85
